{
  "source": "PubChem BioAssay (NCATS)",
  "note": "Records with an inconclusive call do not appear. A number with no mark means an inactive call. Calls of active or inactive are those of the source. The call rests on the fitted dose curve; in most records, active means well fitted cell-killing curve with a large enough effect; inconclusive means small, poorly fitted or top-dose-only effect, or effect the other way; inactive means no such curve, though single readings can be large or run the other way. Starred links: 1 amine or outer side, 2 acyl side, 3 side chain; linkers in the order of their positions; H or OH if unused. Positions of bridges follow the written chain, without caps; N, C: chain ends. Non-standard residues stand in square brackets, D forms with d. Residues, ends and D or L forms follow the SMILES beside them. Chains are numbered I, II in the order given. ξ: configuration not given here. *: point of attachment. Actinocin(9to1) = Cc1c2oc3c(C)ccc(C(=O)[*:1])c3nc-2c(C(=O)[*:2])c(N)c1=O; Octanoyl(6-Me) = CCC(C)CCCCC(=O)*; ξThr(3R) = C[C@@H](O)C(N)C(=O)O; NMeV = CN[CH](C(=O)O)C(C)C; dDab = NCC[C@@H](N)C(=O)O; Dab = NCC[C@H](N)C(=O)O; Cbz = O=C(OCc1ccccc1)*; Sar = CNCC(=O)O",
  "data": [
    {"assay": "Quantitative High-Throughput drug screen in 47 multiple myeloma cell lines against the NCATS MIPE library collection: SKMM1_PLB cell viability assay (AID 1919863); further: nearly all actives have a fitted effect of over 35% in size; further: potency means the concentration at half of the fitted maximal effect; on viability: series mostly up to about 46 µM", "conditions": "SKMM1 myeloma viability, CellTiter-Glo ATP, 48 h; viability: stronger effect = lower value", "text": "PI: Beverly A. Mock Ph.D.\nLaboratory of Cancer Biology and Genetics,\nCenter for Cancer Research, National Cancer Institute,\nNational Institute of Health, Bethesda, Maryland\nDrug resistance and disease progression are common in multiple myeloma (MM) patients, underscoring the need for new therapeutic combinations. […] We hypothesized that effective combinations would reduce MYC expression and enhance p16 activity. […] These preclinical data identify potentially useful drug combinations for evaluation in drug-resistant MM and reveal potential mechanisms of combined drug sensitivity.\nDescribed herein is the primary MIPE qHTS used to cherrypick compounds. Validated compounds were then further tested for potential synergistic activiy.\n[1] Peat TJ, Gaikwad SM, Dubois W, Gyabaah-Kessie N, Zhang S, Gorjifard S, Phyo Z, Andres M, Hughitt VK, Simpson RM, Miller MA, Girvin AT, Taylor A, Williams D, D'Antonio N, Zhang Y, Rajagopalan A, Flietner E, Wilson K, Zhang X, Shinn P, Klumpp-Thomas C, McKnight C, Itkin Z, Chen L, Kazandijian D, Zhang J, Michalowski AM, Simmons JK, Keats J, Thomas CJ, Mock BA. Drug combinations identified by high-throughput screening promote cell cycle transition and upregulate Smad pathways in myeloma. Cancer Lett. 2023 Aug 1;568:216284. doi: 10.1016/j.canlet.2023.216284. Epub 2023 Jun 24. PMID: 37356470; PMCID: PMC10408729.\nSEQUENCE No. (e.g., 1, 2, 3, etc.); […] (e.g., Cells, Incubation, Reagent, etc.); VALUE and DESCRIPTION.\n1; Cells; 5 uL; white, solid bottom 1536-well Greiner assay plate.\n2; Compounds; 23 nL; Kalypsis pin tool (Wako USA) equipped with a 1536-well pin head to transfer to the assay plates.\n3; Incubation; 48 hours; 37C incubation.\n4; Reagent;5uL; CellTiter Glo (Promega).\n5; Detector; 425V; Luminescence; Viewlux PerkinElmer.\nNOTES (numbers refer to Sequence numbers above)\n1. The cell-based screening methods employed in this study were like those previously published. Briefly, the corresponding myeloma cell lines were screened in 1,536-well plates with 500 cells, 5-uL per well for inhibition of cell viability (assessed by measuring ATP levels with CellTiterGlo).\n2. NCATS MIPE 4.0 library of approved and investigational drugs were added using the Kalypsis pin tool. Wells treated with DMSO only for 100% viability and media only for 0% viability were used as controls.\n3. The assay plates were covered and incubated for 48 hours in a 37C, 5% CO2 incubator with controlled humidity.\n4. After 48 hours, CellTilter-GloTM luminescent substrate mix (Promega) reagent was added to the assay plate and plates we incubated for 5 min at room temperature.\n5. Signal was measured as median relative luminescence units on a ViewLux (PerkinElmer) multiplate reader.\n[1] Heske CM, Davis MI, Baumgart JT, Wilson K, Gormally MV, Chen L, Zhang X, Ceribelli M, Duveau DY, Guha R, Ferrer M, Arnaldez FI, Ji J, Tran HL, Zhang Y, Mendoza A, Helman LJ, Thomas CJ. Matrix Screen Identifies Synergistic Combination of PARP Inhibitors and Nicotinamide Phosphoribosyltransferase (NAMPT) Inhibitors in Ewing Sarcoma. Clin Cancer Res. 2017 Dec 1;23(23):7301-7311. doi: 10.1158/1078-0432.CCR-17-1121. Epub 2017 Sep 12. PMID: 28899971; PMCID: PMC6636827.", "units": {"viability": "%"}, "values": [
      {"smiles": "CC(C)[C@H](CO)Nc1nc(Nc2cccc(Cl)c2)c2ncn(C(C)C)c2n1", "Potency": "20900 nM (active)"},
      {"smiles": "CC(C)C[C@@H](C=O)NC(=O)[C@H](CC(C)C)NC(=O)[C@H](CC(C)C)NC(=O)OCc1ccccc1", "note": "(Cbz-Leu-Leu-Leu-aldehyde)", "Potency": "1180 nM (active)"},
      {"smiles": "CS[C@H]1SC[C@@H]2C(=O)N(C)[C@H](C(C)C)C(=O)OC[C@H](NC(=O)c3cnc4ccccc4n3)C(=O)N[C@H](C)C(=O)N(C)[C@@H]1C(=O)N(C)[C@H](C(C)C)C(=O)OC[C@H](NC(=O)c1cnc3ccccc3n1)C(=O)N[C@H](C)C(=O)N2C", "Potency": "9.3 nM (active)"},
      {"smiles": "CCOC(=O)C=C[C@H](C[C@@H]1CCNC1=O)NC(=O)[C@@H](CC(=O)[C@@H](NC(=O)c1cc(C)on1)C(C)C)Cc1ccc(F)cc1", "viability": 138},
      {"smiles": "CC(C=CC=C(C)C=CC1=C(C)CCCC1(C)C)=CC=CC=C(C)C=CC=C(C)C=CC1=C(C)CCCC1(C)C", "viability": 107},
      {"smiles": "CC[C@H]1OC(=O)[C@H](C)[C@@H](O[C@H]2C[C@@](C)(OC)[C@@H](O)[C@H](C)O2)[C@H](C)[C@@H](O[C@@H]2O[C@H](C)C[C@H](N(C)C)[C@@H]2O)[C@](C)(OC)C[C@@H](C)C(=O)[C@H](C)[C@@H](O)[C@]1(C)O", "Potency": "105 nM (active)"},
      {"smiles": "CCc1cc(C(C)=NOCc2ccc(C3CCCCC3)c(C(F)(F)F)c2)ccc1CN1CC(C(=O)O)C1", "Potency": "18700 nM (active)"},
      {"smiles": "NC(=O)Nc1cc(-c2ccc(CN3CCOCC3)cc2)sc1C(N)=O", "Potency": "18700 nM (active)"},
      {"smiles": "CO[C@@H]1[C@@H](O)[C@H](O)[C@@H](n2c3c(Cl)cccc3c3c4c(c5c6cccc(Cl)c6[nH]c5c32)C(=O)NC4=O)O[C@@H]1CO", "Potency": "2350 nM (active)"},
      {"smiles": "CC[C@@]1([C@@H]2O[C@@H]([C@H]3O[C@@](O)(CO)[C@H](C)C[C@H]3C)C[C@H]2C)CC[C@H]([C@]2(C)CC[C@]3(C[C@H](O)[C@@H](C)[C@@H]([C@@H](C)[C@@H](OC)[C@H](C)C(=O)O)O3)O2)O1", "Potency": "323 nM (active)"},
      {"smiles": "CCC(C)CCCCC(=O)N[C@@H](CCN)C(=O)NC(C(=O)N[C@H](CCN)C(=O)N[C@@H]1CCNC(=O)C([C@@H](C)O)NC(=O)[C@@H](CCN)NC(=O)[C@@H](CCN)NC(=O)[C@@H](CC(C)C)NC(=O)[C@H](Cc2ccccc2)NC(=O)[C@H](CCN)NC1=O)[C@@H](C)O", "note": "(stereo partly drawn) ({Octanoyl(6-Me)}-[Dab][ξThr(3R)][dDab][dDab][Dab]F[dL][dDab][dDab][ξThr(3R)]; lactam 4-C)", "viability": 110},
      {"smiles": "CNC(=O)c1cccc(-c2ccc3c(N4CCOC[C@H]4C)nc(N4CCOC[C@H]4C)nc3n2)c1", "Potency": "66.2 nM (active)"},
      {"smiles": "CN(C)c1ccc(C(=O)NCCCCCCC(=O)NO)cc1", "Potency": "1480 nM (active)"},
      {"smiles": "CC(C)Oc1ccc(C(=O)N[C@H](CNC(=O)CN(C)C)Cc2ccc(-c3cn4cccc([C@H](C)O)c4n3)cc2)cc1Cl", "Potency": "296 nM (active)"},
      {"smiles": "COc1cc([C@@H]2c3cc4c(cc3[C@H](O)[C@H]3COC(=O)[C@@H]23)OCO4)cc(OC)c1OC", "Potency": "59 nM (active)"},
      {"smiles": "Cc1onc(-c2ccccc2)c1C(=O)N[C@@H]1C(=O)N2[C@@H](C(=O)O)C(C)(C)S[C@@H]12", "viability": 123},
      {"smiles": "COc1cc(C=CC(=O)CC(=O)C=Cc2ccc(O)c(OC)c2)ccc1O", "Potency": "15200 nM (active)"},
      {"smiles": "CC(Cc1ccc(O)c(O)c1)(NN)C(=O)O", "note": "(stereo not given)", "Potency": "16600 nM (active)"},
      {"smiles": "Cc1c2oc3c(C)ccc(C(=O)NC4C(=O)NC(C(C)C)C(=O)N5CCCC5C(=O)N(C)CC(=O)N(C)C(C(C)C)C(=O)OC4C)c3nc-2c(C(=O)NC2C(=O)NC(C(C)C)C(=O)N3CCCC3C(=O)N(C)CC(=O)N(C)C(C(C)C)C(=O)OC2C)c(N)c1=O", "note": "(stereo not given) (I: TVP[Sar][NMeV] / II: TVP[Sar][NMeV]; ester I:1-I:C, II:1-II:C; linker I:N-II:N via Actinocin(9to1); configuration not given here)", "viability": -11},
      {"smiles": "CC(=O)OCC(=O)[C@@]12N=C(C)O[C@H]1C[C@H]1[C@@H]3CCC4=CC(=O)C=C[C@]4(C)[C@@H]3[C@@H](O)C[C@@]12C", "viability": 135},
      {"smiles": "O=C(CCCCCCC(=O)Nc1cccnc1)NO", "Potency": "5900 nM (active)"},
      {"smiles": "CCNC(=O)c1cc2c(-c3cc(OCCN4CCCC4)c(Cl)cc3Cl)nc(N)nc2s1", "Potency": "2350 nM (active)"},
      {"smiles": "COc1cc(C)c(C=CC(C)=CC=CC(C)=CC(=O)O)c(C)c1C", "viability": 132},
      {"smiles": "CCOC(=O)[C@@H](N)Cc1ccc(-c2cc(O[C@H](c3ccc(Cl)cc3-n3ccc(C)n3)C(F)(F)F)nc(N)n2)cc1", "Potency": "23500 nM (active)"},
      {"smiles": "O=C1NC(=O)[C@@H](c2cn3c4c(cccc24)CCC3)[C@H]1c1c[nH]c2ccccc12", "Potency": "132 nM (active)"},
      {"smiles": "N#Cc1c(NC(=O)c2cccc3ccccc23)sc2c1CCCC2", "Potency": "526 nM (active)"},
      {"smiles": "COc1ccc(C=Cc2cc(OC)c(OC)c(OC)c2)cc1NC(=O)[C@H](N)CO", "Potency": "5.9 nM (active)"},
      {"smiles": "COc1cc2c(Nc3ccc(Cl)c(Cl)c3F)ncnc2cc1OCC1C[C@@H]2CN(C)C[C@H]2C1", "Potency": "5900 nM (active)"},
      {"smiles": "CC(C=CC1=C(C)CCCC1(C)C)=CC=CC(C)=CC(=O)Nc1ccc(O)cc1", "Potency": "19100 nM (active)"},
      {"smiles": "NC(=O)c1cccc(-c2cccc(OC(=O)NC3CCCCC3)c2)c1", "viability": 110},
      {"smiles": "C=CC(=O)Nc1ccc2ncnc(Nc3ccc(OCc4cccc(F)c4)c(Cl)c3)c2c1", "Potency": "6620 nM (active)"},
      {"smiles": "COc1ccc2c(c1OC)C(=O)OC2[C@H]1c2c(cc3c(c2OC)OCO3)CCN1C", "note": "(stereo not given in full)", "Potency": "23.5 nM (active)"},
      {"smiles": "NC(=O)c1ncn([C@@H]2O[C@H](CO)[C@@H](O)[C@@H]2O)c1N", "viability": 159},
      {"smiles": "CC(=O)N[C@@H]1[C@H](O[C@@H]2c3ccc(c(Cl)c3)Oc3cc4cc(c3O[C@H]3O[C@H](CO)[C@@H](O)[C@H](O)[C@H]3NC(=O)CCCCCCCC(C)C)Oc3ccc(cc3Cl)C[C@H]3NC(=O)[C@H](N)c5ccc(O)c(c5)Oc5cc(O)cc(c5)[C@H](NC3=O)C(=O)N[C@H]4C(=O)N[C@H]3C(=O)N[C@@H]2C(=O)N[C@@H](C(=O)O)c2cc(O)cc(O[C@H]4O[C@H](CO)[C@@H](O)[C@H](O)[C@H]4O)c2-c2cc3ccc2O)O[C@H](CO)[C@@H](O)[C@@H]1O", "viability": 107},
      {"smiles": "Oc1cc(-c2nc(-c3ccccc3)[nH]c2-c2ccncc2)ccc1Cl", "Potency": "16600 nM (active)"},
      {"smiles": "CCN(CC)CCCCNc1ncc2c(n1)N(C)C(=O)N(c1c(Cl)c(OC)cc(OC)c1Cl)C2", "Potency": "14800 nM (active)"},
      {"smiles": "Cn1c(Nc2ccc(C(F)(F)F)cc2)nc2cc(Oc3ccnc(-c4ncc(C(F)(F)F)[nH]4)c3)ccc21", "Potency": "20900 nM (active)"},
      {"smiles": "C[C@H](O)[C@@H]1C(=O)N2C(C(=O)O)=C(S[C@@H]3CN[C@H](CNS(N)(=O)=O)C3)[C@@H](C)[C@@H]12", "viability": 105},
      {"smiles": "CC(=O)[C@]1(O)Cc2c(O)c3c(c(O)c2[C@@H](O[C@H]2C[C@H](N)[C@@H](O)[C@H](C)O2)C1)C(=O)c1ccccc1C3=O", "Potency": "187 nM (active)"},
      {"smiles": "O=C(Nc1ccc(Oc2ccnc3[nH]ccc23)c(F)c1)c1cccn(-c2ccc(F)cc2)c1=O", "Potency": "18700 nM (active)"}
    ]}
  ]
}
